Results from PubChem BioAssay (Tox21).
“And” between values parts separate entries of the source, which are not always exact repeats. Identical values can stand only once. Inconclusive results are not listed. Where a call stands in place of a potency, no number is given. A structure can be active in one record and inactive in another. The source made the active and inactive calls. Unless noted, calls follow the shape of the full dose curve.

Tests used:
[1] = target: Gonadotropin-releasing hormone receptor (Homo sapiens) (UniProt P30968); assay: Human gonadotropin-releasing hormone receptor (GnRHR) small molecule agonists, calcium flux assay in GnRHR-HEK293 cells (AID 1920063); also: nearly all actives have a fitted effect of over 35% in size
Outline: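 Fluorescence kinetics (480 nm excitation, 540 nm emission; 3 min, 1 s steps) report calcium mobilisation in human GnRHR-HEK293 cells in agonist mode. Dye incubation: 1 h, 37 C.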

[2] = target: KiSS-1 receptor (Homo sapiens) (UniProt Q969F8); assay: Human kisspeptin (KISS1R) small molecule agonists, calcium flux assay in KISS1R-HEK293 cells (AID 1920064; active = well fitted activation curve with a large enough effect in the repeat runs)
Outline: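 Measures KISS1R agonism through calcium-sensitive dye fluorescence in stably transfected HEK293 cells, read for 3 min after pin-tool compound delivery; 15-point titrations in triplicate.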

[3] = G protein-coupled receptor (GPCR) small molecule agonists, calcium flux assay: HEK293 wild type cell line counter screen (AID 1920065)
Outline: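 Readout: fluorescence at 480 nm excitation/540 nm emission, sampled at 1 s intervals for 3 min. Cells had been cultured 18 h, then dye-loaded 1 h at 37 C before compound or ATP addition.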

[4] = p53 small molecule agonists, cell-based qHTS assay with human liver microsomes (AID 1963577)
Outline: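 Compounds act here after metabolic activation: human liver microsomes and NADPH, both at 0.5 mg/mL final, were co-added to p53RE-bla cells. Incubation ran 16 h at 37 C, followed by LiveBLAzer detection.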

[5] = p53 small molecule agonists, cell-based qHTS assay with rat liver microsomes (AID 1963578)
Outline: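 Read-out is beta-lactamase reporter fluorescence (LiveBLAzer, 2 h, room temperature, dark) in p53RE-bla cells treated 16 h at 37 C with compound, rat liver microsomes and NADPH, both 0.5 mg/mL final.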

[6] = p53 small molecule agonists, cell-based qHTS assay with rat liver microsomes: qHTS cell viability counter screen (AID 1963580); also: nearly all actives have a fitted effect of over 45% in size
Outline: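 Intracellular ATP, by CellTiter-Glo luminescence, defines viability. HCT-116 p53RE-bla cells, 4,000 per well, were compound-treated in the presence of rat liver microsomes and NADPH for 16 h at 37 C.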

[7] = p53 small molecule agonists, cell-based qHTS assay (AID 1963582; active = well fitted activation curve with a large enough effect in the signal ratio in the repeat runs, not every such curve was filed as active; the % refers to the signal ratio)
Outline: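 Compounds are pin-transferred in DMSO onto p53RE-bla cells and incubated 16 h at 37 C. The B/G FRET beta-lactamase substrate is then applied for 2 h at RT and fluorescence recorded.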

[8] = cAMP Responsive Elements (CRE) small molecule agonists, cell-based qHTS assay (AID 1963590); also: potency is read from the fitted curve at half-maximal effect
Outline: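 Cell line: CRE-bla HEK 293T; medium DMEM/10% dialyzed FBS/0.1 mM NEAA/1 mM pyruvate/25 mM HEPES; 3 h compound exposure; beta-lactamase FRET readout after 2 h substrate loading at RT.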

[9] = cAMP Responsive Elements (CRE) small molecule antagonists, cell-based qHTS assay (AID 1963591; active = well fitted inhibition curve with a large enough effect in the signal ratio in the repeat runs, not every such curve was filed as active; the % refers to the signal ratio)
Outline: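 Inhibition of NKH477-driven (0.25 uM final) CRE-beta-lactamase signal in HEK293T cells, 3 h compound exposure at 37 °C, detected by FRET substrate fluorescence.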

[10] = target: Beta-2 adrenergic receptor (Homo sapiens) (UniProt P07550); assay: Adrenergic beta2 receptor (ADRB2) small molecule agonists, cell-based qHTS assay (AID 1963593); also: potency is read from the fitted curve at half-maximal effect;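 as to activation: CHO cells stably overexpressing human ADRB2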
Outline: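 CHO cells stably over-expressing ADRB2 were plated overnight at 37C, then dosed with compounds plus a stimulation mix containing 100uM IBMX and 25uM Ro-20-1724 for 0.5hr at room temperature. cAMP was measured by HTRF competition, 1hr.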

[11] = target: D(2) dopamine receptor (Homo sapiens) (UniProt P14416); assay: Dopamine D2 receptor (DRD2) small molecule agonists, cell-based qHTS assay (AID 1963594); also: nearly all actives have a fitted effect of over 35% in size
Outline: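 cAMP accumulation in DRD2-HEK293 cells measured by HTRF after 1 h detection; compounds added 10 min before NKH477 (200nM […]) forskolin-analogue stimulation, 30 min at room temperature, with Ro20-1724 present at 0.1 mM final.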

[12] = target: D(2) dopamine receptor (Homo sapiens) (UniProt P14416); assay: Dopamine D2 receptor (DRD2) small molecule antagonists, cell-based qHTS assay (AID 1963595; active = well fitted inhibition curve with a large enough effect in the signal ratio in the repeat runs, with a control signal flat; the % refers to the signal ratio; also: potency is read from the fitted curve at half-maximal effect)
Outline: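 Antagonist mode in DRD2-HEK293 cells: after compound addition with 0.1 mM Ro20-1724, cells received quinpirole (12 nM) and NKH477 (200 nM) for 30 min at room temperature; HTRF cAMP read after 1 h detection.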

[13] = p53 small molecule agonists, cell-based qHTS assay with human liver microsomes: qHTS cell viability counter screen (AID 1963579); also: nearly all actives have a fitted effect of over 45% in size; also: potency is read from the fitted curve at half-maximal effect
Outline: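 Cells carrying the p53 response-element beta-lactamase reporter are treated for 16 h at 37 C with test compounds in the presence of human liver microsomes and NADPH (both 0.5 mg/mL final); ATP-based CellTiter-Glo luminescence then reports viability.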

[14] = p53 small molecule agonists, cell-based qHTS assay: qHTS cell viability counter screen (AID 1963581); also: nearly all actives have a fitted effect of over 45% in size
Outline: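 In the same plates used for the p53 bla reporter, HCT-116 cells given compounds for 16 h at 37 C received CellTiter-Glo; luminescence was recorded 30 min later at room temperature.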

[15] = target: 5-hydroxytryptamine receptor 2A (Homo sapiens) (UniProt P28223); assay: 5-hydroxytryptamine receptor 2A (HTR2A) small molecule antagonists, cell-based qHTS assay (AID 1963586); also: nearly all actives have a fitted effect of over 45% in size
Outline: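 Antagonist-mode intracellular calcium assay: DOI (4 nM) added after 5 min compound pre-incubation at room temperature to dye-loaded HTR2A-CHO cells. Fluorescence followed for 3 min, sampled every second.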

[16] = target: 5-hydroxytryptamine receptor 2A (Homo sapiens) (UniProt P28223); assay: 5-hydroxytryptamine receptor 2A (HTR2A) small molecule agonists, cell-based qHTS assay (AID 1963587); also: nearly all actives have a fitted effect of over 30% in size
Outline: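 Kinetic calcium-flux fluorescence (2 min, 1 sec intervals) after compound addition in agonist mode. HTR2A-CHO cells were cultured 18 h, then dye-loaded 1 h at 37 C.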

[17] = target: Muscarinic acetylcholine receptor M1 (Homo sapiens) (UniProt P11229); assay: Cholinergic receptor muscarinic 1 (CHRM1) small molecule antagonists, cell-based qHTS assay (AID 1963588); also: nearly all actives have a fitted effect of over 40% in size
Outline: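 CHRM1-CHO calcium-flux assay, antagonist mode. Cells were seeded 18 h, dye-loaded 1 h at 37 C and given compound for 5 min at RT, then acetylcholine was added at 50nM. FDSS fluorescence was read 3 min; 15 concentrations, three runs.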

[18] = target: Beta-2 adrenergic receptor (Homo sapiens) (UniProt P07550); assay: Adrenergic beta2 receptor (ADRB2) small molecule antagonists, cell-based qHTS assay (AID 1963592); also: series mostly up to about 92 µM; nearly all actives have a fitted effect of over 50% in size
Outline: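 Cells (CHO, stable ADRB2 overexpression) incubated 18-20hr at 37C; compounds added from DMSO; agonist mix (1nM isoproterenol, 100uM IBMX, 25uM Ro-20-1724) added; 0.5hr RT; d2-cAMP and anti-cAMP-cryptate added; 1hr RT; 665/615 nm read.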

[19] = Nuclear factor erythroid 2-related factor 2/antioxidant responsive element (Nrf2/ARE) small molecule agonists: luciferase reporter gene qHTS assay in human keratinocytes (AID 1919969); also: nearly all actives have a fitted effect of over 35% in size
[20] = target: Muscarinic acetylcholine receptor M1 (Homo sapiens) (UniProt P11229); assay: Cholinergic receptor muscarinic 1 (CHRM1) small molecule agonists, cell-based qHTS assay (AID 1963589); also: nearly all actives have a fitted effect of over 35% in size
Outline: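 Each compound was tested at 15 concentrations across three independent runs on dye-loaded CHO cells stably expressing human CHRM1, reading intracellular calcium fluorescence kinetically at 1 sec intervals.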

Sequence of Beta-2 adrenergic receptor (Homo sapiens) (P07550 whole entry, looked up): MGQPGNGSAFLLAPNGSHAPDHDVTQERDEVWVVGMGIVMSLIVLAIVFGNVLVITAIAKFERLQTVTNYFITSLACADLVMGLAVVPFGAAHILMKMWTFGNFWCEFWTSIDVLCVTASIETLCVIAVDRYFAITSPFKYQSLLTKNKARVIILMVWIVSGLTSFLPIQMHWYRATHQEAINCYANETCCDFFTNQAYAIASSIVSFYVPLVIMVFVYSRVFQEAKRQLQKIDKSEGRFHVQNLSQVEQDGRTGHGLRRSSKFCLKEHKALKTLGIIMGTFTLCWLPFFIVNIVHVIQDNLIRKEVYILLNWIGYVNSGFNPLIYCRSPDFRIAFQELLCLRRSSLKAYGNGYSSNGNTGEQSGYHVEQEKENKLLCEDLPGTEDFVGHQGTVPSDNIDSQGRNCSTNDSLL
Sequence of Gonadotropin-releasing hormone receptor (Homo sapiens) (P30968 whole entry, looked up): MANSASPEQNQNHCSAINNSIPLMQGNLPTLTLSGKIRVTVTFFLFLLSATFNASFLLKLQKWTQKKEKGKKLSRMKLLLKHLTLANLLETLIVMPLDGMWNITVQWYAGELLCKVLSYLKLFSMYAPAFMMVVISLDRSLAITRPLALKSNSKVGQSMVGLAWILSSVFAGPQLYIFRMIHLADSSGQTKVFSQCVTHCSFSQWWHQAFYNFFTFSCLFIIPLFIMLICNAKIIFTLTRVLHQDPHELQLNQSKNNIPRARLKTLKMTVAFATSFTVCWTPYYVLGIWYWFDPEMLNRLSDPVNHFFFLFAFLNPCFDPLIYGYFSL
Sequence of Muscarinic acetylcholine receptor M1 (Homo sapiens) (P11229 whole entry, looked up): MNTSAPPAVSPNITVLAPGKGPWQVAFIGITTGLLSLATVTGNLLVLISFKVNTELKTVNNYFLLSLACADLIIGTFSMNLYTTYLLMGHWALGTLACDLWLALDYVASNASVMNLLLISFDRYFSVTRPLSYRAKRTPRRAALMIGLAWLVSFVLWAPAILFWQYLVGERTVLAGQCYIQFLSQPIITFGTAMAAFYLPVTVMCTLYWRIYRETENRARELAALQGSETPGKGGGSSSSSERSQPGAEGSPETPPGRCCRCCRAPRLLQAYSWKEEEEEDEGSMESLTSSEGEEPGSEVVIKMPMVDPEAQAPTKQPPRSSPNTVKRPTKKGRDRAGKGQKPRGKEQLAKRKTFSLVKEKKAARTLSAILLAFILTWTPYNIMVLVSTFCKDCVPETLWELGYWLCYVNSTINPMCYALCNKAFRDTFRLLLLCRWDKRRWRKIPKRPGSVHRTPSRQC
Sequence of KiSS-1 receptor (Homo sapiens) (Q969F8 whole entry, looked up): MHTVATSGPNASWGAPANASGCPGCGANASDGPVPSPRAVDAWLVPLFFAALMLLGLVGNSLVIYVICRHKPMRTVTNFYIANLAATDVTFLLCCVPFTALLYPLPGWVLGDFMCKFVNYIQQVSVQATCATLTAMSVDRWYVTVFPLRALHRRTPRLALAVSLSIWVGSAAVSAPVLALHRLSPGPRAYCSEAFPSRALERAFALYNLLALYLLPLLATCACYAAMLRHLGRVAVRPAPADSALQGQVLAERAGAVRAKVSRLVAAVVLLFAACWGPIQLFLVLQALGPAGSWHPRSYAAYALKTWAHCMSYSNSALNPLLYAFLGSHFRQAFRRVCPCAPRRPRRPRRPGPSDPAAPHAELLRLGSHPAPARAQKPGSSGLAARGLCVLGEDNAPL
Sequence of D(2) dopamine receptor (Homo sapiens) (P14416 whole entry, looked up): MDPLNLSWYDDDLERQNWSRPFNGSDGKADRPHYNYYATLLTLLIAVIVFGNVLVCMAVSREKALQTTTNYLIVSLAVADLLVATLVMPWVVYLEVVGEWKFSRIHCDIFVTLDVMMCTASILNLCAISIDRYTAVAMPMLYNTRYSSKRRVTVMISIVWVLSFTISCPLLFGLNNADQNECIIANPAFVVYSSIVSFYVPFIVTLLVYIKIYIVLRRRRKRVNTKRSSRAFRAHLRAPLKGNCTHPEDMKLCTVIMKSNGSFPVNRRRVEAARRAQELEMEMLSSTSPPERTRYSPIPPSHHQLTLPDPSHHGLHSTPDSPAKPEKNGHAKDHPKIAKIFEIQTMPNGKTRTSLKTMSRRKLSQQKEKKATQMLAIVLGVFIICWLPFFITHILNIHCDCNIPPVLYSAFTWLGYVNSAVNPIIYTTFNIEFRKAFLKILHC
Sequence of 5-hydroxytryptamine receptor 2A (Homo sapiens) (P28223 whole entry, looked up): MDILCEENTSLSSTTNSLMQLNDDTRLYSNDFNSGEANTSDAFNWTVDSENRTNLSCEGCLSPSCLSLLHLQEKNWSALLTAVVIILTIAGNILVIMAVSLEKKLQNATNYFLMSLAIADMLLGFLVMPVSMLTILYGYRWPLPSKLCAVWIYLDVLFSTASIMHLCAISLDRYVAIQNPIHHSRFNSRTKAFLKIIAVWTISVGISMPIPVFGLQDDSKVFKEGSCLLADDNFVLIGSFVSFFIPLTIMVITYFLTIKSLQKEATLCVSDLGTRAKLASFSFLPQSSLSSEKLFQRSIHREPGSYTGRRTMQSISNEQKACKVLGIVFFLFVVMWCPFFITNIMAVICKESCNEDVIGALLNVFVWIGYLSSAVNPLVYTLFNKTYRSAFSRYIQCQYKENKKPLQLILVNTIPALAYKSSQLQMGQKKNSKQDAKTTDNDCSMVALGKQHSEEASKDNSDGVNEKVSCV

Compound | Potency [1] | Potency [2] | Potency [3] | Potency [4] | Potency [5] | Potency [6] | Potency [7] | Potency [8] | Potency [9] | Potency [10] | Potency [11] | Potency [12] | Potency [13] | Potency [14] | Potency [15] | Potency [16] | Potency [17] | Potency [18] | Potency [19] | Potency [20]
CN(C)CCN(Cc1cccs1)c1ccccn1 | inactive | inactive | inactive | inactive | inactive | inactive | inactive | inactive | inactive | inactive | inactive | inactive |  |  |  |  |  |  |  | 
COC(=O)CCCC(=O)OC | inactive | inactive |  | inactive | inactive |  | inactive | inactive | inactive |  | inactive | inactive | inactive | inactive | inactive | inactive | inactive | inactive |  | 
CC(=O)CC(c1ccccc1)c1c(O)c2ccccc2oc1=O (stereo unspecified) |  | inactive | inactive |  |  | inactive |  | inactive | inactive | inactive | inactive | inactive | inactive | inactive |  |  |  | inactive |  | 
C=CCOC(=O)CC(C)C | inactive | inactive | inactive | inactive | inactive | inactive | inactive | inactive | inactive | inactive | inactive |  | inactive | inactive | inactive | inactive | inactive | inactive | inactive | inactive
Nc1ccc2c(c1)C(=O)c1ccccc1C2=O | inactive | inactive | inactive | inactive |  | inactive | inactive |  | inactive |  |  |  | inactive and 4.08 µM (active) | inactive | inactive | inactive | inactive | inactive |  | inactive
C[C@@H](O)[C@H]1C(=O)N2C(C(=O)O)=C(S[C@@H]3CN[C@H](C(=O)N(C)C)C3)[C@H](C)[C@H]12 |  | inactive |  | inactive | inactive | inactive |  | inactive | inactive | inactive | inactive | inactive | inactive | inactive |  |  |  | inactive |  | 
CCCCC(C=O)CC (stereo unspecified) |  | inactive | inactive |  |  | inactive |  |  | inactive | inactive |  | inactive | inactive | inactive | inactive |  | inactive | inactive |  | inactive
Nc1ccc(S(N)(=O)=O)cc1 | inactive | inactive | inactive |  |  |  | inactive | inactive | inactive | inactive | inactive | inactive |  | inactive |  |  |  | inactive |  | 
C=C[C@@]1(C)CC(=O)[C@]2(O)[C@@]3(C)[C@@H](O)CCC(C)(C)[C@@H]3[C@H](O)[C@H](OC(C)=O)[C@@]2(C)O1 |  | inactive | inactive | inactive | inactive | inactive | inactive | 243 nM (active) and 298 nM (active) |  | 119 nM (active) | inactive | 30.6 nM (active) and 944 nM (active) |  | inactive | inactive | inactive | inactive |  |  | inactive
CCOC(N)=O | inactive | inactive |  | inactive | inactive | inactive | inactive | inactive | inactive | inactive | inactive | inactive | inactive | inactive |  |  |  | inactive |  | 
C=C(C)C(=O)OCC(C)O (stereo unspecified) | inactive | inactive | inactive |  |  | inactive |  | inactive | inactive | inactive | inactive | inactive | inactive | inactive | inactive | inactive | inactive | inactive |  | inactive
NC=O | inactive | inactive | inactive |  |  | inactive |  | inactive | inactive |  | inactive | inactive | inactive |  | inactive | inactive | inactive | inactive |  | 
CCCCOC(=O)c1ccc(O)cc1 | inactive | inactive | inactive | inactive |  | inactive | inactive | inactive | inactive | inactive | inactive |  | inactive | inactive | inactive | inactive | inactive | inactive |  | inactive
Nc1ccccc1[N+](=O)[O-] |  | inactive | inactive | inactive | inactive | inactive | inactive | inactive | inactive | inactive | inactive |  | inactive | inactive | inactive | inactive | inactive | inactive |  | inactive
C/C=C/C=C/C(=O)O | inactive | inactive | inactive |  |  | inactive |  | inactive | inactive |  | inactive | inactive | inactive | inactive | inactive | inactive | inactive | inactive |  | 
COc1cc([C@@H]2c3cc4c(cc3[C@H](O)[C@H]3COC(=O)[C@H]23)OCO4)cc(OC)c1OC | inactive | inactive | inactive | inactive | inactive | inactive | inactive |  |  | inactive | inactive | inactive |  |  |  |  |  | inactive |  | 
NCCOCCO |  | inactive | inactive | inactive | inactive | inactive | inactive | inactive | inactive | inactive | inactive | inactive | inactive | inactive | inactive | inactive | inactive | inactive |  | inactive
